Inconclusive results are not listed. Active and inactive are the calls of the source. Calls follow the shape of the dose curve; as a rule, active = well fitted cell-killing curve with a large enough effect; inconclusive = small, poorly fitted or top-dose-only effect, or effect the other way; inactive = no such curve, though single readings can be large or run the other way.
What follows are molecules tested on Tov-21-G (assay: Confirmatory qHTS for gynecologic anti-cancer compounds from libraries of approved drugs and bioactive compounds). Settings: gynecologic cancer cell panel viability, ATPlite luminescence, 48 h; series mostly up to 57.7 µM.
In short: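 ATP-based luminescent viability (ATPlite) after 48 h drug treatment at 37 °C, 5% CO2, across 57.5 uM–0.977 nM in 1:3 steps. Cells seeded at 1,000 per well 16 h beforehand; IC50 values computed, HEK 293T as selectivity control.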
In the case of CC(C)CC(=O)Nc1n[nH]c2c1CN(C(=O)C1CCN(C)CC1)C2(C)C, the Potency was 3.85 µM (active). In the case of COc1cc(N2CCC(N(C)C)CC2)ccc1Nc1ncc(Cl)c(Nc2ccccc2P(C)(C)=O)n1, the Potency was 1.72 µM (active). For Cc1cnc(Nc2cccc(CN3CCOCC3)c2)nc1Nc1cccc(S(=O)(=O)NC(C)(C)C)c1, the Potency was 3.06 µM (active). With CN(C)/N=N/c1nc[nH]c1C(N)=O the Potency was “inactive”. CCCCc1oc2ccccc2c1C(=O)c1cc(I)c(OCCN(CC)CC)c(I)c1 was tested, and the Potency was 56.2 µM (active). In the case of CC1=C(CO)C(=O)O[C@@H]([C@@H](C)[C@H]2CC[C@H]3[C@@H]4C[C@H]5O[C@]56[C@@H](O)C=CC(=O)[C@]6(C)[C@H]4CC[C@]23C)C1, the Potency was 3.35 µM (active). With Nc1ncn([C@@H]2O[C@H](CO)[C@@H](O)[C@H]2O)c(=O)n1 the Potency was 19.3 µM (active). O=C(/C=C/c1cccc(S(=O)(=O)Nc2ccccc2)c1)NO was tested, and the Potency was 4.73 µM (active). With CCN1CCN(Cc2ccc(-c3cc4c(NC(C)c5ccccc5)ncnc4[nH]3)cc2)CC1 (stereo not drawn) the Potency was 1.72 µM (active). For Cc1cnc(Nc2ccc(OCCN3CCCC3)cc2)nc1Nc1cccc(S(=O)(=O)NC(C)(C)C)c1, the Potency was 1.72 µM (active). With Cc1nc(NC(=O)N2CCCC2C(N)=O)sc1-c1ccnc(C(C)(C)C(F)(F)F)c1 (stereo not drawn) the Potency was 10.9 µM (active). CCc1c2c(nc3ccc(O)cc13)-c1cc3c(c(=O)n1C2)COC(=O)[C@]3(O)CC was tested, and the Potency was 1.09 µM (active). With Nc1ccccc1NC(=O)c1ccc(CNC(=O)OCc2cccnc2)cc1 the Potency was 7.69 µM (active).

From PubChem BioAssay AID1345085 (National Center for Advancing Translational Sciences (NCATS), 2018)
Also: nearly all actives have a fitted effect of over 55% in size.
Potency is read from the fitted curve at half-maximal effect.
